# From PubChem
# Shown is part of a subset that was picked to be rich in hits.
# CBX7 AlphaScr = CBX7 chromodomain binding inhibitors, primary screen, biochemical, AlphaScreen; hit rate 1.1% among 66,000; AlphaScreen His6-CBX7 / biotin-H3K27me3 peptide binding; stronger effect = lower value; Chromobox protein homolog 7 (Homo sapiens), O95931; normalised signal (fraction of DMSO) (concentration not given with the values); in the data active = normalised signal below about 0.5
# Target sequence (O95931 whole entry, looked up): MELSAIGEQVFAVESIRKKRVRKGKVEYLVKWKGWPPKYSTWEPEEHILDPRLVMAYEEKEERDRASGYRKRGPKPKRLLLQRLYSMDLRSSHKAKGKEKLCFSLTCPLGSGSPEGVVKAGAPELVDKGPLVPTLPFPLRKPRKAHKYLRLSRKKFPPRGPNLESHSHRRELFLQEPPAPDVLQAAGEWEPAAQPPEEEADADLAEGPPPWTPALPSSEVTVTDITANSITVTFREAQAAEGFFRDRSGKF
# Active calls of the source: *; ! = not active in a repeat.
SMILES,CBX7 AlphaScr
CCc1nnc(NC(=O)c2ccc(S(=O)(=O)N(CC)c3ccccc3)cc2)o1,0.0735*
COCCN(CCOC)S(=O)(=O)c1ccc(C(=O)Nc2nc(-c3ccncc3)cs2)cc1,1.03
COCCNC(=O)CC1Oc2ccc(C)cc2NC1=O (stereo not drawn),1.03
CCCCN(CCCC)S(=O)(=O)c1ccc(C(=O)Nc2nnc(C)o2)cc1,0.00474*
Cc1ccc2[nH]c3c(c2c1)CCCC3NCc1ccc(Cl)cc1 (stereo not drawn),0.495*
COc1ccc(C(=O)CC2(O)C(=O)N(Cc3ccc(Cl)cc3)c3ccccc32)cc1 (stereo not drawn),0.77
Cc1cc(C)c(S(=O)(=O)Nc2cccc3cccnc23)c(C)c1,1.28
O=C(O)C(NS(=O)(=O)c1cccc2cccnc12)c1ccccc1 (stereo not drawn),1.02
c1ccc(C(Cc2nc(-c3cccnc3)no2)c2ccccc2)cc1,0.928
COc1ccc(OC)c(NC(=O)CCC(=O)Nc2ccc3nc(N4CCCCC4)cc(C)c3c2)c1,1.11
Cc1ccc(Nc2nc(-c3ccc(Cl)cc3)cs2)cc1C,0.775
COc1ccc(OC)c(S(=O)(=O)NCCc2c(C)[nH]c3ccc(OC)cc23)c1,0.562
CC(C)C(=O)NC(c1cccs1)c1cc(Cl)c2cccnc2c1O (stereo not drawn),0.636
CCOCCCNC(=O)C1CCN(Cc2nc(-c3ccccc3C)oc2C)CC1,0.948
CCOc1ccc(C(=O)Nc2cc(-c3nc4ccccc4[nH]3)ccc2C)cc1Br,1.12
CCC(=O)N1CCc2cc(S(=O)(=O)NCc3ccc4c(c3)OCO4)ccc21,0.822
CCn1c(C(=O)N2CCC(C(=O)NC3CCCc4ccccc43)CC2)cc2sccc21 (stereo not drawn),0.781
Cc1ccc(C(=O)CC2(O)C(=O)N(Cc3ccc(Cl)cc3)c3ccccc32)cc1 (stereo not drawn),0.732
Cc1onc(-c2ccccc2)c1C(=O)Nc1cccc(Oc2ccccc2)c1,0.874
COc1ccc(Br)cc1CNC(=O)Cc1c(C(=O)O)[nH]c2ccccc12,1.03
CC(C)Cn1c(=N)n(CCOc2ccc(Br)cc2)c2ccccc21,0.981
CCN(CC)C(C(=O)NC1CCCC1)c1ccc(C)cc1 (stereo not drawn),1.07
COCCN1Cc2cccc(C(=O)Nc3ccc(C)cc3Cl)c2C1=O,0.975
Cc1ccc(CNc2ccc3c(c2)nc(C)n3C)cc1,0.958
COCCNC(=O)CN1C(=O)COc2ccc(S(=O)(=O)N3CCC(C)CC3)cc21,0.884
SMILES,CBX7 AlphaScr
CCOC(=O)c1cnc2cc(Cl)c(OC)cc2c1NCCCN1CCOCC1,1.1
COc1ccc2nc(SCC(=O)Nc3ccc(S(N)(=O)=O)cc3)[nH]c2c1,1.13
O=S(=O)(Nc1cccc2cccnc12)c1ccccc1O,0*
Cc1ccc(Cc2c(C)nc3c(C(=O)NC4CCCc5ccccc54)cnn3c2C)cc1 (stereo not drawn),0.859
Cc1ccc(CCNC(=O)C2CCC(=O)N2Cc2ccccc2Cl)cc1 (stereo not drawn),1.03
COc1cc(S(=O)(=O)NCCc2c(C)[nH]c3ccc(F)cc23)c(C)cc1C,0.913
CCOC(=O)c1cnc2ccc(OCC)cc2c1N1CCN(c2ccccn2)CC1,0.576
N#Cc1nc(COc2ccccc2Cl)oc1NCCCn1ccnc1,0*
COc1ccc(-c2noc(N(C)CC(=O)O)n2)cc1,1.01
Fc1cccc(Nc2nc3nonc3nc2Nc2cccc(F)c2)c1,1.04
CCn1c(C(=O)N2CCCC(C(=O)N3CCN(c4ccccn4)CC3)C2)cc2sccc21 (stereo not drawn),0.848
COc1ccc(Cl)cc1S(=O)(=O)NCCc1c(C)[nH]c2ccc(C)cc12,0.477*
COCCN(CCOC)S(=O)(=O)c1ccc(C(=O)Nc2nc(-c3ccc(OC)cc3)cs2)cc1,1.01
COc1ccc(NC(=O)[C@H](Cc2ccccc2)N2Cc3ccccc3C2=O)cc1Cl,0.306*
Cc1ccc(NC(=O)c2ccc3c(c2)N(Cc2ccc(F)cc2)C(=O)CS3=O)c(C)c1 (stereo not drawn),0.955
CC1CCN(S(=O)(=O)c2ccc3[nH]c(=O)cc(C(=O)NCc4ccc5c(c4)OCO5)c3c2)CC1,1.07
COc1ccc(-c2csc(Nc3cccc(C(=O)O)c3)n2)cc1,0.753
COc1ccc(-n2c(-c3ccc(Cl)cc3)cc3c2CC(C)(C)CC3=O)cc1,0.876
COc1ccc2c(c1)c(CC(=O)NC1CC1)c(C)n2C(=O)c1ccc(Cl)cc1,0.894
O=C(Nc1nc(-c2ccccn2)cs1)c1ccc(Oc2ccccc2)cc1,0.116*
CCOc1ccc2nc(N3CCC(C(=O)Nc4cc(C)on4)CC3)sc2c1,0.993
Fc1ccccc1COc1ccc(-c2nnc3ccc(C(F)(F)F)cn23)cc1,1.21
CCOC(=O)c1cnc2ccc(OCC)cc2c1N1CCN(Cc2ccccc2)CC1,0.498*
CCOC(=O)c1cnc2c(OC)cccc2c1Nc1cc(Cl)ccc1OC,0.975
Cc1ccc(C)c(-c2csc(Nc3ccc(F)cc3)n2)c1,0.937
SMILES,CBX7 AlphaScr
Cc1ccccc1OCc1nc(C#N)c(NCCCn2ccnc2)o1,0.886
Cc1ccc(-n2c(-c3ccccc3)cc3c2CC(C)(C)CC3=O)cc1Cl,0.824
O=C(Nc1ccc(Cl)c(Cl)c1)Nc1cccc2cccnc12,0.981
CC(=O)Nc1ccc(Nc2nc(-c3cc4ccccc4o3)cs2)cc1,0.788
COc1ccc(Cn2c(CCC(=O)Nc3ccc(F)cc3)nc3cccnc32)cc1,1.08
COc1ccc(NCC(O)Cn2c(C)c(C)c3ccccc32)c(OC)c1 (stereo not drawn),0.547
CCCCN(CCCC)S(=O)(=O)c1ccc(C(=O)Nc2nnc(-c3cccs3)o2)cc1,0.805
Oc1ccc(Nc2nc(-c3ccc(Cl)cc3)cs2)cc1,0.44*
Cc1cccc(OCc2nc(-c3ccccc3Cl)no2)c1,1.44
COc1ccc(CCNc2oc(COc3ccc(Cl)cc3)nc2C#N)cc1,0.934
CCc1cc(-c2[nH]ncc2-c2ccc3c(c2)OCCO3)c(O)cc1OC,0.381*
COc1cc(OC)cc(-c2nnc(NC(=O)c3ccc(S(=O)(=O)N4CCCC4)cc3)o2)c1,0.859
COc1ccc(OC)c(-c2nc3ccccc3nc2-c2ccccc2)c1,1.24
COc1ccccc1OCc1nc2ccccc2n1Cc1ccccc1,1.06
COc1ccccc1-c1cc(=O)n(CC(=O)N2CCOCC2)c2c1CCCC2,0.962
CCCCN(CCCC)S(=O)(=O)c1ccc(C(=O)Nc2nc3c(s2)COc2ccccc2-3)cc1,0.965
CCOC(=O)C(C)n1cnc2c(nnn2Cc2ccc(F)cc2)c1=O (stereo not drawn),0.96
COc1ccccc1CNC(=O)Cn1cnc2sc(C)c(C)c2c1=O,1.24
O=C1CC(c2ccccc2C(F)(F)F)c2cc3c(cc2N1)OCO3 (stereo not drawn),1.05
CCOc1ccc(C(=O)Nc2nc3ccc(OCC)cc3s2)cc1,0.874
COc1cccc(Nc2nc(-c3ccc(C)cc3)cs2)c1,0.666
CCOc1ccc(NC(=O)CC2C(=O)N(c3ccc(F)cc3)C(=O)N2C(C)C)cc1 (stereo not drawn),1.06
COc1cccc(CNC(=O)CN2N=C(c3ccccc3)CCC2=O)c1,1.1
O=C(CC1Oc2ccc(Cl)cc2NC1=O)NCCCc1ccccc1 (stereo not drawn),1.05
O=C(Nc1nnc(C2CC2)o1)c1ccc(S(=O)(=O)N2CCOCC2)cc1,0.443*
CC1CCN(c2oc(COc3ccc(Cl)cc3)nc2C#N)CC1,0.356*
COc1cccc(CNc2ccc3c(c2)nc(C)n3C)c1OC,0.841
Cc1cccc(C2(c3cccc(C)c3)CC2C(=O)Nc2ccncc2)c1 (stereo not drawn),0.648
